From PubChem BioAssay (NCI)
The panel holds about 83,000 compounds, 20% with a hit somewhere; the sample as a whole holds those more often.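 Method: cells in 96-well plates; compound added at one concentration; 48 h incubation; percent growth measured; values under 10 scored active.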 Activity calls are given as the source filed them.

What was measured:
Assay in all cases: NCI-60 one-dose screen, 48 h (100 = growth as untreated, 0 = no growth, -100 = all killed)
Conditions in all cases: 10 µM unless noted
HCT-15 colon = system: HCT-15 colon
HT29 colon = system: HT29 colon
SNB-75 CNS = system: SNB-75 CNS
SNB-19 CNS = system: SNB-19 CNS
PC-3 prostate = system: PC-3 prostate
SK-MEL-5 melanoma = system: SK-MEL-5 melanoma
LOX IMVI melanoma = system: LOX IMVI melanoma
SK-MEL-28 melanoma = system: SK-MEL-28 melanoma
SK-MEL-2 melanoma = system: SK-MEL-2 melanoma
EKVX NSCLC = system: EKVX NSCLC
SN12C renal = system: SN12C renal
UO-31 renal = system: UO-31 renal
TK-10 renal = system: TK-10 renal
ACHN renal = system: ACHN renal
CAKI-1 renal = system: CAKI-1 renal
A498 renal = system: A498 renal
CCRF-CEM leukemia = system: CCRF-CEM leukemia
MOLT-4 leukemia = system: MOLT-4 leukemia
U251 CNS = system: U251 CNS
UACC-62 melanoma = system: UACC-62 melanoma

Measured: growth

COc1ccc(/C=C/c2nc(Nc3ccc(S(=O)(=O)NC(C)=O)cc3)c3ccccc3n2)cc1
inactive: HCT-15 colon 55.2% | HT29 colon 67.2% | SNB-75 CNS 97.7% | SNB-19 CNS 78.9% | PC-3 prostate 79.3% | SK-MEL-5 melanoma 77.1% | LOX IMVI melanoma 38.3% | SK-MEL-28 melanoma 96.1% | SK-MEL-2 melanoma 99% | EKVX NSCLC 81.6% | SN12C renal 86.7% | UO-31 renal 80.6% | TK-10 renal 92% | ACHN renal 68.6% | CAKI-1 renal 59.6% | CCRF-CEM leukemia 81.7% | MOLT-4 leukemia 79.3%
active: A498 renal 9.58%

COc1ccc(Cc2cnc(NC(=O)c3ccc4c(c3)OCCO4)s2)cc1
inactive: SNB-75 CNS 17.9% | U251 CNS 12.3% | PC-3 prostate 23.4% | UACC-62 melanoma 48.1% | LOX IMVI melanoma 29.3% | SK-MEL-28 melanoma 68.6% | SK-MEL-2 melanoma 39.3% | EKVX NSCLC 37.7% | SN12C renal 30.7% | UO-31 renal 54.8% | TK-10 renal 41% | ACHN renal 27.9% | CAKI-1 renal 27.8% | CCRF-CEM leukemia 13.5% | MOLT-4 leukemia 11.6%
active: HCT-15 colon 7.26% | HT29 colon 2.59% | SK-MEL-5 melanoma -39.3% | A498 renal -6.31%

O=C(Cn1c[n+](CC(=O)c2ccc([N+](=O)[O-])cc2)c2ccccc21)Nc1cccc2cccnc12
inactive: HCT-15 colon 101% | HT29 colon 40.4% | SNB-75 CNS 29.8% | U251 CNS 63.7% | PC-3 prostate 38.9% | SK-MEL-5 melanoma 95.8% | UACC-62 melanoma 69.1% | LOX IMVI melanoma 86.3% | SK-MEL-28 melanoma 78.7% | SK-MEL-2 melanoma 41.4% | EKVX NSCLC 73.6% | SN12C renal 30% | UO-31 renal 66% | TK-10 renal 114% | ACHN renal 93.8% | CAKI-1 renal 84.1% | A498 renal 94.7% | CCRF-CEM leukemia 89.4% | MOLT-4 leukemia 92.8%

O=C(NCCc1ccccc1)Nc1ccc2cc3ccc(NC(=O)NCCc4ccccc4)cc3nc2c1
active: U251 CNS -26.4% | UACC-62 melanoma -51.2% | LOX IMVI melanoma -79.8% | SK-MEL-28 melanoma -29.4% | SK-MEL-2 melanoma 0.339% | SN12C renal -40.1% | CCRF-CEM leukemia 0.959% | MOLT-4 leukemia -46.4%
inactive: HCT-15 colon 97.1% | HT29 colon 31.4% | SNB-75 CNS 17.1% | PC-3 prostate 19.3% | SK-MEL-5 melanoma 60.9% | EKVX NSCLC 71.9% | UO-31 renal 89.9% | TK-10 renal 99.2% | ACHN renal 100%

COc1cc2c(c(OC)c1OC)CCC(c1cccc(NC(=O)c3cccc(Br)c3)c1)O2 (stereo not given)
inactive: HCT-15 colon 87.7% | HT29 colon 87% | SNB-75 CNS 86.8% | U251 CNS 93.5% | PC-3 prostate 76.1% | SK-MEL-5 melanoma 88.2% | UACC-62 melanoma 70.1% | LOX IMVI melanoma 92.4% | SK-MEL-28 melanoma 90.9% | SK-MEL-2 melanoma 103% | EKVX NSCLC 84.6% | SN12C renal 87.6% | UO-31 renal 79% | TK-10 renal 91.8% | ACHN renal 94.2% | CAKI-1 renal 91.5% | CCRF-CEM leukemia 88%

Cc1cc2nc3c4cccc(O)c4n(CCN(C)C)c3nc2cc1C
inactive: HCT-15 colon 21.6% | HT29 colon 31.1% | SNB-75 CNS 25.8% | U251 CNS 35.5% | PC-3 prostate 35.6% | SK-MEL-5 melanoma 39.3% | UACC-62 melanoma 49.5% | SK-MEL-28 melanoma 75.6% | SK-MEL-2 melanoma 54.2% | EKVX NSCLC 42.2% | SN12C renal 29.6% | TK-10 renal 72.8% | CAKI-1 renal 13.2% | CCRF-CEM leukemia 27%
active: LOX IMVI melanoma 8.06% | UO-31 renal 6.09% | ACHN renal 8.22% | MOLT-4 leukemia 6.01%

N#C/C(=C\c1cccc(C#N)c1)c1ccccc1
inactive: HCT-15 colon 111% | SNB-75 CNS 88.9% | SNB-19 CNS 109% | U251 CNS 89.2% | PC-3 prostate 99.7% | SK-MEL-5 melanoma 101% | UACC-62 melanoma 108% | LOX IMVI melanoma 98.9% | SK-MEL-28 melanoma 115% | SK-MEL-2 melanoma 112% | EKVX NSCLC 90.7% | SN12C renal 98.9% | UO-31 renal 93.3% | TK-10 renal 91% | ACHN renal 106% | CAKI-1 renal 96% | A498 renal 112%

N#Cc1c(NC(=O)NCc2ccccc2)sc2c1CCCCC2
inactive: HCT-15 colon 15.2% | SNB-75 CNS 22.8% | U251 CNS 24.8% | PC-3 prostate 28.7% | SK-MEL-5 melanoma 17.6% | UACC-62 melanoma 18.9% | LOX IMVI melanoma 26.4% | SK-MEL-28 melanoma 67.4% | SK-MEL-2 melanoma 39.1% | EKVX NSCLC 39.3% | SN12C renal 30.3% | UO-31 renal 46.7% | TK-10 renal 41.1% | ACHN renal 43.4% | CAKI-1 renal 29.8% | CCRF-CEM leukemia 14.7% | MOLT-4 leukemia 18%
active: HT29 colon 9.68%

COc1ccc(-c2cnc3c(-c4cccc5cnccc45)cnn3c2)cc1
active: ACHN renal -1.14%
inactive: HCT-15 colon 64.5% | HT29 colon 41.3% | SNB-75 CNS 42% | PC-3 prostate 50.6% | SK-MEL-5 melanoma 56.5% | UACC-62 melanoma 59.3% | LOX IMVI melanoma 80% | SK-MEL-28 melanoma 60.5% | SK-MEL-2 melanoma 75.5% | EKVX NSCLC 96.1% | SN12C renal 58.8% | UO-31 renal 52.1% | TK-10 renal 65.8% | CAKI-1 renal 61.4% | A498 renal 44.6% | CCRF-CEM leukemia 59.2%

CC(=O)Nc1ccc(-n2cnc3cc(-c4ccc(OCCN5CCCCC5)cc4)ccc32)cc1
inactive: HCT-15 colon 43.6% | SNB-75 CNS 88.2% | U251 CNS 44% | PC-3 prostate 64.3% | SK-MEL-5 melanoma 79% | UACC-62 melanoma 120% | LOX IMVI melanoma 86.8% | SK-MEL-28 melanoma 107% | SK-MEL-2 melanoma 119% | EKVX NSCLC 97.9% | SN12C renal 67.1% | UO-31 renal 56.3% | TK-10 renal 146% | ACHN renal 76.8% | CAKI-1 renal 84.2% | CCRF-CEM leukemia 54.8% | MOLT-4 leukemia 73.1%
active: HT29 colon 2.12%

COC1=CC(=O)c2ccccc2C1=O
active: LOX IMVI melanoma 4.09%
inactive: HCT-15 colon 99.7% | SNB-75 CNS 33.7% | SNB-19 CNS 105% | U251 CNS 52.6% | PC-3 prostate 65.7% | SK-MEL-5 melanoma 47.8% | UACC-62 melanoma 74.2% | SK-MEL-28 melanoma 90% | SK-MEL-2 melanoma 69.3% | EKVX NSCLC 110% | SN12C renal 84.8% | UO-31 renal 71.9% | TK-10 renal 94% | ACHN renal 75.6% | CAKI-1 renal 95.6% | A498 renal 107%

CC1(C)NCCC[C@]2(C)[C@H]3CC[C@@H]4[C@H]5[C@H](C(=O)/C=C/c6ccco6)CC[C@]5(CO)CC[C@@]4(C)[C@]3(C)CC[C@@H]12
active: TK-10 renal 9.01%
inactive: HCT-15 colon 59.1% | HT29 colon 106% | SNB-75 CNS 83% | U251 CNS 82% | PC-3 prostate 62.4% | SK-MEL-5 melanoma 93.4% | UACC-62 melanoma 87.8% | LOX IMVI melanoma 74.8% | SK-MEL-28 melanoma 104% | SK-MEL-2 melanoma 117% | EKVX NSCLC 101% | SN12C renal 82.1% | UO-31 renal 67.3% | ACHN renal 99.6% | CAKI-1 renal 76.1% | A498 renal 51.3% | CCRF-CEM leukemia 74.6%

C=C1C(=O)O[C@H]2[C@H]1CC/C(COC(=O)NCc1c[nH]c3ccc(Br)cc13)=C\CC[C@@]1(C)O[C@@H]21
active: HCT-15 colon -70.2% | HT29 colon -76.6% | SNB-75 CNS -5.16% | SK-MEL-5 melanoma -27.1% | UACC-62 melanoma -63% | LOX IMVI melanoma -82% | SK-MEL-28 melanoma -33.5% | SK-MEL-2 melanoma 1.8% | EKVX NSCLC -16.5% | SN12C renal -43.2% | UO-31 renal -98.3% | TK-10 renal -68.7% | ACHN renal -71.2% | CAKI-1 renal -92.8% | CCRF-CEM leukemia -13.1% | MOLT-4 leukemia -2.46%
inactive: PC-3 prostate 15.4%

Cn1c(-c2c(N)n(CCCN3CCOCC3)c3nc(C#N)c(C#N)nc23)nc2ccccc21
inactive: HCT-15 colon 67.1% | HT29 colon 68% | SNB-75 CNS 38.4% | U251 CNS 67.8% | PC-3 prostate 35.5% | SK-MEL-5 melanoma 92.9% | UACC-62 melanoma 77.2% | LOX IMVI melanoma 67.7% | SK-MEL-28 melanoma 59.1% | SK-MEL-2 melanoma 109% | EKVX NSCLC 66.3% | SN12C renal 40.5% | UO-31 renal 12.4% | TK-10 renal 46.8% | CAKI-1 renal 57.6% | A498 renal 90.6% | MOLT-4 leukemia 31.5%
active: ACHN renal -79.1%

O=c1ccc(-c2nc(N3CCOCC3)c3ccccc3n2)c[nH]1
inactive: HCT-15 colon 99.1% | HT29 colon 101% | SNB-75 CNS 81.1% | U251 CNS 99.1% | PC-3 prostate 93.5% | SK-MEL-5 melanoma 88.3% | UACC-62 melanoma 55.5% | LOX IMVI melanoma 98.3% | SK-MEL-28 melanoma 97.6% | SK-MEL-2 melanoma 108% | EKVX NSCLC 59.2% | SN12C renal 94.6% | UO-31 renal 83.1% | TK-10 renal 87.3% | ACHN renal 93.1% | CAKI-1 renal 95.9% | CCRF-CEM leukemia 108% | MOLT-4 leukemia 110%

Clc1ccc(-c2ccc(CNCC3CCNCC3)o2)c(-c2ccccc2)c1
active: HCT-15 colon -76.3% | HT29 colon -78.6% | SNB-75 CNS -90.8% | U251 CNS -88.8% | PC-3 prostate -81.8% | SK-MEL-5 melanoma -99.1% | UACC-62 melanoma -90.8% | LOX IMVI melanoma -86.7% | SK-MEL-28 melanoma -90% | SK-MEL-2 melanoma -75.7% | EKVX NSCLC -15% | SN12C renal -75.6% | UO-31 renal -95.1% | TK-10 renal -85.3% | ACHN renal -96.8% | CAKI-1 renal -85.3% | A498 renal 6.29% | CCRF-CEM leukemia -62.7% | MOLT-4 leukemia -62.7%
